# Among all 48,000 compounds or so, about 13,000 (27%) showed an effect of 50% or more. Some of the results follow.
# System: Wolbachia pipientis
# Test: Anti-Wolbachia Cell-Based Screen
# Type: functional
# Design: scale not given: in the data most compounds retested in dose-response had high values
# Conditions: 5 µM
row,SMILES,Percent Effect
1,COc1ccc(CN2CCN(S(=O)(=O)c3cc(C(=O)O)cs3)CC2)cc1,1.54%
2,O=C(O)C(F)(F)F.O=C1COC2(COCCN(Cc3ccsc3)C2)CN1c1ccc(F)cc1 (stereo not given),3.467%
3,Cc1n[nH]c(C)c1CCCNCc1cn(CCC(N)=O)c2ccccc12,-2.861%
4,CC(C)(C)CNC1(Cc2cc(C(C)(C)O)on2)COC1,-22.48%
5,Cc1ocnc1C(=O)N(C)[C@@H]1CCC[C@@H](N2CCCC2)[C@@H]1O,115.9%
6,O=C(CNC(=O)N(Cc1ccoc1)C1CCCCC1)N1CCCC1,-3.863%
7,FC(F)(F)C1CCc2nnc(CNCc3ccsc3)n2C1 (stereo not given),11.3%
8,CCN(C)C[C@@H]1CN(Cc2cccc(O)c2)C[C@@H]1CO,-2.333%
9,CC1=C(C(=O)NCCc2n[nH]c3c2CCCC3)C(C)NC(=O)N1 (stereo not given),140.8%
10,NC(=O)CC1CCCCN1C(=O)Cc1cccc(Br)c1 (stereo not given),-22.53%
11,COCCN1CC[C@@H]2OC[C@H](C(=O)N(C)Cc3ccccn3)C[C@@H]2C1,115.4%
12,Cc1cc(C(=O)NCC2CCCC2)c(C)n1-c1cccnc1,5.973%
13,O=C(NCCc1cccs1)N1CCC[C@H]1CO,-11.14%
14,CC1=Nc2c(c(=O)[nH]n2C(C)C)C(c2ccsc2)S1 (stereo not given),124.6%
15,COc1ccc(O[C@H]2COCCN(C(=O)c3ccno3)C2)cc1,-10.22%
16,CCC(CC)CNC(=O)N(C)C(C)c1ccccn1 (stereo not given),-0.07078%
17,CCC(O)(CNCc1ccncc1)c1ccc(Br)cc1 (stereo not given),15.97%
18,CN(CC(=O)Nc1cc(-n2nnnc2C2CC2)ccc1F)C1CCC1,-0.6608%
19,Cc1nc(C)n(CC2CCCN(CC3CCCCC3)C2)n1 (stereo not given),104.8%
20,COCC1Cn2nnc(-c3cnn(C)c3)c2CN1Cc1ccco1.O=C(O)C(F)(F)F (stereo not given),-7.435%
21,CC(Nc1nc2c(cnn2C)c(=O)[nH]1)c1ccc(F)cc1 (stereo not given),-20.73%
22,Cc1ccc(N2N=C(C(=O)N(C)Cc3ccco3)NCC2=O)cc1,2.373%

row,SMILES,Percent Effect
1,Oc1cccc(CNC2CCN(CCc3ccncc3)CC2)c1,-20.44%
2,COc1c(C)cnc(CN2CCC(C(=O)N(C)C)CC2)c1C,2.904%
3,N#Cc1cccc(S(=O)(=O)NC2CCN(Cc3ccccc3)C2=O)c1 (stereo not given),-3.444%
4,CC(C)Oc1cccc(CN(C)C(=O)Nc2cccn(C)c2=O)c1,-28.92%
5,CCN(CC)C(=O)c1ccc(CNc2ncc(C#N)cc2Cl)cc1,2.172%
6,CC(C#N)CSc1ccccc1NCC(=O)Nc1ccccc1 (stereo not given),-8.038%
7,FC(F)(F)Sc1ccccc1NCc1nc(C2CC2)no1,0.6009%
8,Cc1ccc(CN(C)C(=O)CN2CCCC(Cn3cncn3)C2)cc1 (stereo not given),90.35%
9,Cc1n[nH]c(C2CN(C(=O)c3cc(C4CC4)on3)CCO2)n1 (stereo not given),119.9%
10,O=C(NCC1CC1)C1CN(Cc2ccncc2)Cc2ccnn2C1.O=C(O)C(F)(F)F.O=C(O)C(F)(F)F.O=C(O)C(F)(F)F (stereo not given),99.23%
11,COCCNC(=O)[C@@H]1CN(c2ncccn2)C[C@H]2OCC[C@H]21,-43.81%
12,CCCN1CCCn2nc(CNC(=O)CC3CCS(=O)(=O)C3)cc2C1 (stereo not given),-3.917%
13,COc1cc(CNc2cc(-c3ccoc3C)nn2CCO)ccc1F,9.115%
14,Cc1c[nH]c(CN2CC[C@@]3(O)CCN(C(=O)C4CCC4)C[C@H]3C2)n1,3.285%
15,COCCN1CCCC(CCCc2ccccn2)(C(N)=O)C1 (stereo not given),100.6%
16,CCC(CNC(=O)Cc1c(C)noc1C)N1CCCC1 (stereo not given),6.109%
17,CCOCc1ccccc1CNc1ccc2nncn2n1,-4.273%
18,CCn1nnnc1-c1cccc(NC(=O)CCc2cnn(C)c2)c1,-3.137%
19,CC(C(N)=O)N(C)CCCc1cc(-c2ccc(F)cc2)n(C)n1 (stereo not given),117.2%
20,OC(CN1CCC(c2ccn[nH]2)CC1)c1cccc(F)c1 (stereo not given),-8.538%
21,Cc1cc(C)n(CC2CN(CCOc3cccc(F)c3)CCO2)n1 (stereo not given),-4.27%
22,O=C(NCCc1ccccn1)NC1CCN(c2ccccc2)C1=O (stereo not given),10.23%

row,SMILES,Percent Effect
1,O=C1NCCN1C1CCN(Cc2nc(-c3ccc(F)cc3)no2)CC1,108.3%
2,CC(C)=CCN1CCC2(CC1)c1ccccc1[C@@H](N1CCSCC1)[C@@H]2O,17.95%
3,CC(NC(=O)COc1cccc[n+]1[O-])C1CC1 (stereo not given),-6.842%
4,O=C(C1CCCO1)N1CCC2(CC1)COCCN(Cc1ccncc1)C2.O=C(O)C(F)(F)F.O=C(O)C(F)(F)F (stereo not given),-9.895%
5,Cc1ccc(CC(=O)N2CCCn3nnc(Cn4cccn4)c3C2)cc1,-8.474%
6,CC(=O)Nc1ccc(CN(C)Cc2snnc2C)cc1,104.3%
7,CC(C)c1noc(C(C)N2CCN(CCc3ccncc3)CC2)n1 (stereo not given),-3.07%
8,c1ccc(Cc2noc(-c3ccc(NCC4CCCOC4)nc3)n2)cc1 (stereo not given),130.1%
9,CS(=O)(=O)c1ccc(CN2CCCC3(C2)C(=O)Nc2ccccc23)cc1 (stereo not given),12.45%
10,CCc1noc(C)c1C(=O)N1CCCN(Cc2cscn2)CC1,149%
11,COCCC(=O)N1CCCC1c1nc(O)cc(-c2ccccn2)n1 (stereo not given),100.3%
12,Cc1nc(CN2CCCC2c2[nH]ncc2C(=O)N(C)C)cs1 (stereo not given),135.6%
13,Cc1ccc(CN2CCC3(CC(C(=O)NCC4CC4)=NO3)C2)cc1C (stereo not given),21.96%
14,COc1ccc(C(=O)N2CCC(Oc3ccccc3)(C(=O)O)CC2)o1,-6.202%
15,COc1cccc(-c2noc(-c3ccc(NCCCN)nc3)n2)c1OC,-11.46%
16,CN1CCN(C[C@@H]2CN(C(=O)CCc3cn[nH]c3)C[C@@H]2CO)CC1,-11.62%
17,CCCn1nc(-c2nc(COc3ccccc3)no2)ccc1=O,-3.247%
18,CNC(=O)C1(c2cnccn2)CCCN1C(=O)c1ccn(C)n1 (stereo not given),-6.037%
19,CCOc1cccc2c1OCC(C(=O)NS(=O)(=O)c1ccc(C)s1)=C2,-6.763%
20,Cc1nn(C)c(C)c1OCC(=O)N1CCCCC1,-9.266%
21,O=C(O)C1(Cc2cc(-c3ccc(F)cc3)no2)CCOCC1,104.3%
